# In paper PMC9911399, “Two distinct binding modes provide the RNA-binding protein RbFox with extraordinary sequence specificity”:
# Numbering of substitutions follows the chain as printed; changes in the protein carry UniProt numbers. In all, about 16,000 sequences were measured (“ka relative to ugcaugu”: median about 0.096, highest 2% from about 0.35 on). The sample holds the highest values, similar sequences and a random draw of the others, so the mix is not that of the screen.
# T1: RBFOX1 RRM RbFoxmut (Fox-RRM*) (Homo sapiens, UniProt Q9NWB1 109-208, R118D;E147R;N151S;E152T)
# T1 sequence: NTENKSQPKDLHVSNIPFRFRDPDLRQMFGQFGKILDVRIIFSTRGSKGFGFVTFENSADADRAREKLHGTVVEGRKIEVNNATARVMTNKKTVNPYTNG
# B1: UGUACUC (DNA:RNA)
# RNA: GGGAGACCGGAAUUCAGAUUGUCCUGUACUCUUAAAUCCCGUCGUAGCCACCA
# DNA 1: CAATCTGAATTCCGGTCTCCC
# DNA 2: TGGTGGCTACGACGGGATT
# B2: ACGAAGA (DNA:RNA)
# RNA: B1 RNA with U25A, G26C, U27G, C29A, U30G, C31A
# DNA 1: CAATCTGAATTCCGGTCTCCC
# DNA 2: TGGTGGCTACGACGGGATT
# B3: UUCGCAG (DNA:RNA)
# RNA: B1 RNA with G26U, U27C, A28G, U30A, C31G
# DNA 1: CAATCTGAATTCCGGTCTCCC
# DNA 2: TGGTGGCTACGACGGGATT
# B4: GACGGCA (DNA:RNA)
# RNA: GGGAGACCGGAAUUCAGAUUGUCCGACGGCAUUAAAUCCCGUCGUAGCCACCA
# DNA 1: CAATCTGAATTCCGGTCTCCC
# DNA 2: TGGTGGCTACGACGGGATT
# B5: AUUGGAU (DNA:RNA)
# RNA: B4 RNA with G25A, A26U, C27U, C30A, A31U
# DNA 1: CAATCTGAATTCCGGTCTCCC
# DNA 2: TGGTGGCTACGACGGGATT
# B6: CUGUCGU (DNA:RNA)
# RNA: B1 RNA with U25C, G26U, U27G, A28U, U30G, C31U
# DNA 1: CAATCTGAATTCCGGTCTCCC
# DNA 2: TGGTGGCTACGACGGGATT
# B7: CUGUGUG (DNA:RNA)
# RNA: B4 RNA with G25C, A26U, C27G, G28U, C30U, A31G
# DNA 1: CAATCTGAATTCCGGTCTCCC
# DNA 2: TGGTGGCTACGACGGGATT
# B8: UGUGUGU (DNA:RNA)
# RNA: B1 RNA with A28G, C29U, U30G, C31U
# DNA 1: CAATCTGAATTCCGGTCTCCC
# DNA 2: TGGTGGCTACGACGGGATT
# B9: CCCUGUG (DNA:RNA)
# RNA: B4 RNA with G25C, A26C, G28U, C30U, A31G
# DNA 1: CAATCTGAATTCCGGTCTCCC
# DNA 2: TGGTGGCTACGACGGGATT
# B10: UGUGUUU (DNA:RNA)
# RNA: B1 RNA with A28G, C29U, C31U
# DNA 1: CAATCTGAATTCCGGTCTCCC
# DNA 2: TGGTGGCTACGACGGGATT
# B11: CUGUUUG (DNA:RNA)
# RNA: B1 RNA with U25C, G26U, U27G, A28U, C29U, C31G
# DNA 1: CAATCTGAATTCCGGTCTCCC
# DNA 2: TGGTGGCTACGACGGGATT
# B12: CUGUGUU (DNA:RNA)
# RNA: B4 RNA with G25C, A26U, C27G, G28U, C30U, A31U
# DNA 1: CAATCTGAATTCCGGTCTCCC
# DNA 2: TGGTGGCTACGACGGGATT
# B13: UGUCCGU (DNA:RNA)
# RNA: B1 RNA with A28C, U30G, C31U
# DNA 1: CAATCTGAATTCCGGTCTCCC
# DNA 2: TGGTGGCTACGACGGGATT
# B14: ACCUGUG (DNA:RNA)
# RNA: B4 RNA with G25A, A26C, G28U, C30U, A31G
# DNA 1: CAATCTGAATTCCGGTCTCCC
# DNA 2: TGGTGGCTACGACGGGATT
# B15: UGUUUGU (DNA:RNA)
# RNA: B1 RNA with A28U, C29U, U30G, C31U
# DNA 1: CAATCTGAATTCCGGTCTCCC
# DNA 2: TGGTGGCTACGACGGGATT
# B16: UGUUUUU (DNA:RNA)
# RNA: B1 RNA with A28U, C29U, C31U
# DNA 1: CAATCTGAATTCCGGTCTCCC
# DNA 2: TGGTGGCTACGACGGGATT
# B17: CUGUUGU (DNA:RNA)
# RNA: GGGAGACCGGAAUUCAGAUUGUCCCUGUUGUUUAAAUCCCGUCGUAGCCACCA
# DNA 1: CAATCTGAATTCCGGTCTCCC
# DNA 2: TGGTGGCTACGACGGGATT
# B18: AAGACCU (DNA:RNA)
# RNA: B17 RNA with C25A, U26A, U28A, U29C, G30C
# DNA 1: CAATCTGAATTCCGGTCTCCC
# DNA 2: TGGTGGCTACGACGGGATT
# B19: GACUUGG (DNA:RNA)
# RNA: B17 RNA with C25G, U26A, G27C, U31G
# DNA 1: CAATCTGAATTCCGGTCTCCC
# DNA 2: TGGTGGCTACGACGGGATT
# B20: CCCAUAU (DNA:RNA)
# RNA: B17 RNA with U26C, G27C, U28A, G30A
# DNA 1: CAATCTGAATTCCGGTCTCCC
# DNA 2: TGGTGGCTACGACGGGATT
# Target: T1, RBFOX1 RRM RbFoxmut (Fox-RRM*)
# Experiment: EMSA; HiTS-Eq, 1 nM pool, 10 min; buffer printed only for the single-RNA assays: 10 mM Tris pH 7.5, 150 mM NaCl, 3.4 mM EDTA, 0.001% NP-40, 30 C
# Settings: tags: His6 N-terminal (pET28a); label: 5' 32P
# How it was run: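 Purified RbFox RRM, wild type or mutant, was incubated for 10 min in 50 µL with 1 nM of a 5′-radiolabelled RNA pool carrying 7 randomized nucleotides, whose flanks were annealed to DNA oligonucleotides, over a series of increasing protein concentrations. Unbound RNA was resolved on 8% native PAGE, cut out, reverse-transcribed, barcoded by PCR and sequenced on an Illumina HiSeq 2500. Relative association constants were derived from changes in read counts for each RNA species versus the control reaction and normalised to the cognate motif.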
row,Binder,binding signal
1,B1,0.0695 KA relative to UGCAUGU
2,B2,0.105 KA relative to UGCAUGU
3,B3,0.0914 KA relative to UGCAUGU
4,B4,0.149 KA relative to UGCAUGU
5,B5,0.0952 KA relative to UGCAUGU
6,B6,0.138 KA relative to UGCAUGU
7,B7,0.388 KA relative to UGCAUGU
8,B8,0.366 KA relative to UGCAUGU
9,B9,0.138 KA relative to UGCAUGU
10,B10,0.115 KA relative to UGCAUGU
11,B11,0.75 KA relative to UGCAUGU
12,B12,0.14 KA relative to UGCAUGU
13,B13,0.147 KA relative to UGCAUGU
14,B14,0.139 KA relative to UGCAUGU
15,B15,0.549 KA relative to UGCAUGU
16,B16,0.0878 KA relative to UGCAUGU
17,B17,0.166 KA relative to UGCAUGU
18,B18,0.0678 KA relative to UGCAUGU
19,B19,0.129 KA relative to UGCAUGU
20,B20,0.0892 KA relative to UGCAUGU
